# According to PubChem BioAssay (NCATS):
# Unmarked numbers belong to inactive results. Results filed as inconclusive are left out. Entries that show only a call come without a potency. The source made the active and inactive calls. Unless noted, the call rests on the fitted dose curve; in most records, active means well fitted curve in the direction sought with a large enough effect; inconclusive means small, poorly fitted or top-dose-only effect, or another doubt; inactive means no such curve, though single readings can be large; an effect the other way counts as inactive or inconclusive.
# Key:
# [1] = target: Cytochrome P450 1A2 (Homo sapiens) (UniProt P05177); test: p450-cyp1a2 (AID 410; calls by dose curve; further: potency means the concentration at half of the fitted maximal effect)
# Sequence of Cytochrome P450 1A2 (Homo sapiens) (P05177 whole entry, looked up): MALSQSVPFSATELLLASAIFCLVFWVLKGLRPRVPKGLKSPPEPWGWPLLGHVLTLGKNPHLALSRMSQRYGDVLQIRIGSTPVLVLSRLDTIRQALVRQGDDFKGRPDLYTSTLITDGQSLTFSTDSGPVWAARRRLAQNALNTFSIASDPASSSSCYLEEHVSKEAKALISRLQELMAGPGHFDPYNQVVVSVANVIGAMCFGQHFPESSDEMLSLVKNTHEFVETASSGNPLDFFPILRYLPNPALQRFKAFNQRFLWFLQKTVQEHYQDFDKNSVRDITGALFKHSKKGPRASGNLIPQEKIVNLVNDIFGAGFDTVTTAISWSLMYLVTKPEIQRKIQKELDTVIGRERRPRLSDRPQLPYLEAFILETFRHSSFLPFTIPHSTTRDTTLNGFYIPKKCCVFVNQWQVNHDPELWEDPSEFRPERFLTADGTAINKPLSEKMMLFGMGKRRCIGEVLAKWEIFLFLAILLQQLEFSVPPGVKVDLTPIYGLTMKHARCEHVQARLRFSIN
# How it was run: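 20nM CYP1A2, 100uM Luciferin-ME (=Km), 100mM KPO4; cpd 10 min RT; +NADPH regen, 60 min RT; stop/detect 20 min; luminescence. Normalized to furafylline 57 uM = full inhibition.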
# [2] = target: Glucocorticoid receptor (Homo sapiens) (UniProt P04150); test: GR-GFP Redistribution (AID 450;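 active means compounds whose dose series gives a full or clear partial fitted curve of increased nuclear translocation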; further: potency means the concentration at half of the fitted maximal effect)
# Sequence of Glucocorticoid receptor (Homo sapiens) (P04150 whole entry, looked up): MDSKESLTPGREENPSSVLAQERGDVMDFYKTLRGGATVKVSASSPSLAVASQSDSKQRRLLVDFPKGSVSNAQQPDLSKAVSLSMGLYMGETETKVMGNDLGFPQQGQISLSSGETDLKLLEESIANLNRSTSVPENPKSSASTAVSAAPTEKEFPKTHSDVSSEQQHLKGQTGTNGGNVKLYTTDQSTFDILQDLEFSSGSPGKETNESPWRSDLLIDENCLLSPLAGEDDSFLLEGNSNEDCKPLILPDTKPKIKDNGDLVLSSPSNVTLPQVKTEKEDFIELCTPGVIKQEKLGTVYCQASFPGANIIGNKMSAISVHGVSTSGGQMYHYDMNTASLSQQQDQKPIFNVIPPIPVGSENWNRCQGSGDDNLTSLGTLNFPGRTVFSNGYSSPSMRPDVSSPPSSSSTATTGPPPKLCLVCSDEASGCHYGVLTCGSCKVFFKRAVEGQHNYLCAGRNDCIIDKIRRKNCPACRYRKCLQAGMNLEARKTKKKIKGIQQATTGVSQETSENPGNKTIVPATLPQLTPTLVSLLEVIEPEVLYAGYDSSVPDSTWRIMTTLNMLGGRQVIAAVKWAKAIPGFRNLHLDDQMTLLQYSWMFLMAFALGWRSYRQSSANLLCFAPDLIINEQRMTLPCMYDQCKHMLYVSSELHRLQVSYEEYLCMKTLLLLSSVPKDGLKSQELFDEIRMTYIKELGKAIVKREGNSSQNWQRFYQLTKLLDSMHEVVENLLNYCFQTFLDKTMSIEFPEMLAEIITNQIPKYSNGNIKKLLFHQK
# [3] = target: Mitogen-activated protein kinase 10 (Mus musculus) (UniProt Q61831); test: JNK3 AlphaScreen Assay (AID 530; active means well fitted curve in either direction with a large enough effect, not every such curve was filed as active;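 further: kinase came from lysate of stimulated human HepG2 cells; signal reports phosphorylation of biotinylated GST-cJun 1-79 at Ser73 with 10 µM ATP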)
# How it was run: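 Kinase buffer: 20 mM Tris-HCl pH 7.6, 10 mM MgCl2, 1 mM DTT, 0.1 mM Na3VO4, 0.01% Tween-20; ATP 10 uM. Substrate biotin-GST-cJun(1-79), enzyme from activated HepG2 lysates. Detection by Ser73 phospho-antibody AlphaScreen.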
# [4] = target: 3',5'-cyclic-AMP phosphodiesterase 4B (Homo sapiens) (UniProt Q07343); test: qHTS Assay for Inhibitors of PDE-IV (AID 607; active means well fitted activation curve with a large enough effect in the main read-out, with a control signal flat, not every such curve was filed as active)
# Sequence of 3',5'-cyclic-AMP phosphodiesterase 4B (Homo sapiens) (Q07343 whole entry, looked up): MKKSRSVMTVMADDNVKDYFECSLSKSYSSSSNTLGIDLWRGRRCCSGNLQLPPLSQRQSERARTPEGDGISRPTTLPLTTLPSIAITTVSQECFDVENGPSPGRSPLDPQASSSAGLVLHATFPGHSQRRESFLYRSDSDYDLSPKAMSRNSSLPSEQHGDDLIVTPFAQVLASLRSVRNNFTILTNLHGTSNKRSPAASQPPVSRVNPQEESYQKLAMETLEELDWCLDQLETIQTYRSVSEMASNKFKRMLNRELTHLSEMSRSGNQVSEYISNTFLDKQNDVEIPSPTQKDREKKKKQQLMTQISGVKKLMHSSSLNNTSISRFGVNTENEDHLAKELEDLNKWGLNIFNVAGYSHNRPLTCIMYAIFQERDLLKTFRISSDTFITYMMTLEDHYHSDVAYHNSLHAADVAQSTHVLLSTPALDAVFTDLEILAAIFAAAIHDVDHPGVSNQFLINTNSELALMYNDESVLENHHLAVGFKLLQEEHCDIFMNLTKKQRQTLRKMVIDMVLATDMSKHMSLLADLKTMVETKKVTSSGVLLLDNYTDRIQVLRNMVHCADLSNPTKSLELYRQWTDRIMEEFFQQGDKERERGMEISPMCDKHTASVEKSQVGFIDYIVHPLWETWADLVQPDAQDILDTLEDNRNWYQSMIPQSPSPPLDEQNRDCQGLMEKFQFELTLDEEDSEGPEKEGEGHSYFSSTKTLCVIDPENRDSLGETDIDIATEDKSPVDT
# How it was run: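 ACTOne HEK293 cells carry a modified cAMP-gated CNG channel and express endogenous PDE4; plated 1000 cells/well, compounds up to 22.9 uM final. Membrane-potential dye fluorescence (ex 535/em 590) was read; parental cells received 10 uM forskolin + 100 uM RO 20-1724.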
# [5] = target: Cytochrome P450 2C19 (Homo sapiens) (UniProt P33261); test: qHTS Assay for Inhibitors and Substrates of Cytochrome P450 2C19 (AID 899); further: potency means the concentration at half of the fitted maximal effect; nearly all actives have a fitted effect of over 60% in size
# Sequence of Cytochrome P450 2C19 (Homo sapiens) (P33261 whole entry, looked up): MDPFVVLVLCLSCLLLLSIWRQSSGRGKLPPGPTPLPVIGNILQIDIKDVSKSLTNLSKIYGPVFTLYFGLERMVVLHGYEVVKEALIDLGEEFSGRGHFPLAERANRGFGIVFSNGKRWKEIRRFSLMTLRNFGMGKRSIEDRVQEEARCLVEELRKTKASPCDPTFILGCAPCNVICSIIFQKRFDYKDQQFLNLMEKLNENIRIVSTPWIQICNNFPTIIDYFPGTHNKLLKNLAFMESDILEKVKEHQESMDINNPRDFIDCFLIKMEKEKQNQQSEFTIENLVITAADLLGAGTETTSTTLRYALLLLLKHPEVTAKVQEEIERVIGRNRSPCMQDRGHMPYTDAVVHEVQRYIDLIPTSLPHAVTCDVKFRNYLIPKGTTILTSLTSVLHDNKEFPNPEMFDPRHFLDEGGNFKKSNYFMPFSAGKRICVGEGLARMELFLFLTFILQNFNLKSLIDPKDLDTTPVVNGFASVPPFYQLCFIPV
# How it was run: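 Reactions contain 5nM enzyme, 10uM Luciferin-H EGE (KM) and 50mM KPO4; compound preincubates 10 min at 37C, NADPH regeneration starts turnover for 60 min. Luminescence after detection reagent gives activity.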
# [6] = target: ATP-dependent 6-phosphofructokinase (Trypanosoma brucei brucei) (UniProt O15648); test: qHTS Assay to Find Inhibitors of T. brucei phosphofructokinase: hit validation (AID 492961);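 further: luminescence reports ADP formed as PFK phosphorylates fructose-6-phosphate with ATP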
# Sequence of ATP-dependent 6-phosphofructokinase (Trypanosoma brucei brucei) (O15648 whole entry, looked up): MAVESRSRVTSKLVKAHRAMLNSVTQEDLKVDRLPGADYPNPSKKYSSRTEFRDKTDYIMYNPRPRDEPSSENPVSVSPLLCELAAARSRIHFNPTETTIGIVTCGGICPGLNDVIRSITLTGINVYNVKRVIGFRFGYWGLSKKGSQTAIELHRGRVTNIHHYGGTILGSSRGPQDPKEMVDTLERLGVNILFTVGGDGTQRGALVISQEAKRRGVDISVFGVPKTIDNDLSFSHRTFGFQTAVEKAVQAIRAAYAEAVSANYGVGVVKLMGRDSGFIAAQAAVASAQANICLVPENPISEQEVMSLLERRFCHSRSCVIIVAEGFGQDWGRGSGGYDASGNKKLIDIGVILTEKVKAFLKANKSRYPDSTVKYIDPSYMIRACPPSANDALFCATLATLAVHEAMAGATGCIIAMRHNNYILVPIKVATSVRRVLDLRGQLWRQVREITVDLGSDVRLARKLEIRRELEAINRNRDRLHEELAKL
# How it was run: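 Measures ADP output of PFK (1.25 nM) at 0.1 mM ATP, 0.5 mM F6P, pH 8.0 TEA buffer with 5 mM MgCl2. No-enzyme wells define full inhibition; uninhibited enzyme wells define zero.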
# [7] = target: Ubiquitin carboxyl-terminal hydrolase 1 (Homo sapiens) (UniProt O94782); test: Inhibitors of USP1/UAF1: Pilot qHTS (AID 504865);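 further: rhodamine fluorescence freed from ubiquitin-rhodamine substrate followed over time; top concentration of the series differs between compounds; nearly all actives have a fitted effect of over 35% in size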
# Sequence of Ubiquitin carboxyl-terminal hydrolase 1 (Homo sapiens) (O94782 whole entry, looked up): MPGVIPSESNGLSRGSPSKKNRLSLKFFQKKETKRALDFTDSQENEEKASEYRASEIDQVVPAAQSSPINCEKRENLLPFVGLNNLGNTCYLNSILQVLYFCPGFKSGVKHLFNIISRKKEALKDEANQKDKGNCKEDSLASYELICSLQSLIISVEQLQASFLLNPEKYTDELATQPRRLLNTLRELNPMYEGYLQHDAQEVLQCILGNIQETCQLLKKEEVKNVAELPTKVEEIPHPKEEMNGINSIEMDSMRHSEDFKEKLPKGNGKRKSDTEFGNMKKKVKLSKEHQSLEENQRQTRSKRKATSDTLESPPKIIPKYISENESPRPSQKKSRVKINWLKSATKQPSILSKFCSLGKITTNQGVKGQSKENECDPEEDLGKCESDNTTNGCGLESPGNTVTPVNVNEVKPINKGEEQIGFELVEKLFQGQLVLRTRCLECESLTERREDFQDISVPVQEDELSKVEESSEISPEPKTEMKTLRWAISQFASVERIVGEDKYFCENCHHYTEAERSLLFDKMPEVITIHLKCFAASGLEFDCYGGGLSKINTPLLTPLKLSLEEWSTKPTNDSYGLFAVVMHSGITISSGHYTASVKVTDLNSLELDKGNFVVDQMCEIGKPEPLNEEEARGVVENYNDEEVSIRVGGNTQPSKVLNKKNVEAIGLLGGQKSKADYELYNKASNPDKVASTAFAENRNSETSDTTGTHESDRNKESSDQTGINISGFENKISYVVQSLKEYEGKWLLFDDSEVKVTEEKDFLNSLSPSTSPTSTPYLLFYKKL
# How it was run: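 1nM USP1/UAF1 + cpd, 15 min RT; start w/ Ub-Rho 150nM final; kinetic FL 480/540 nm, 6 reads q60 s. Buffer 50mM HEPES pH 7.8, 0.5mM EDTA, 1mM TCEP, 0.01% Tween-20, 0.1 mg/ml BSA.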
# [8] = target: DNA dC->dU-editing enzyme APOBEC-3G (Homo sapiens) (UniProt Q9HC16); test: qHTS for inhibitors of Vif-A3G interactions: Validation (AID 588379)
# Sequence of DNA dC->dU-editing enzyme APOBEC-3G (Homo sapiens) (Q9HC16 whole entry, looked up): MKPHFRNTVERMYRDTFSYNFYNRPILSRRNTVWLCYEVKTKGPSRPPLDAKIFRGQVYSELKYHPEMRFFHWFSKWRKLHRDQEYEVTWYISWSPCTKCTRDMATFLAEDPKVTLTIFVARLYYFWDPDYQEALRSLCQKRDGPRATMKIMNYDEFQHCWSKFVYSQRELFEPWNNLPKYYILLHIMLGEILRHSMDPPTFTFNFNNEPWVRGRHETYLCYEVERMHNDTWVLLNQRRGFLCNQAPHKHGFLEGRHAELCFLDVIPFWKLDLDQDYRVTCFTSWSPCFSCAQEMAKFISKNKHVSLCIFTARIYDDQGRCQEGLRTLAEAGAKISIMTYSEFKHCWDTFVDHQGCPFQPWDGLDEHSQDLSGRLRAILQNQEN
# How it was run: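 Yellow fluorescence (Ex 488, Em 500-530) of Vif-coexpressing HeLa A3G-eYFP cells, scanned by Acumen cytometer, reports blocked A3G degradation. Cells plated at 700/well overnight at 37 deg C before compound addition, then a further overnight compound incubation at 37 deg C.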
# [9] = target: Luciferin 4-monooxygenase (Photinus pyralis) (UniProt P08659); test: Biochemical firefly luciferase enzyme assay for NPC (AID 624030);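 further: purified P. pyralis luciferase at 10 nM with luciferin and ATP substrate; nearly all actives have a fitted effect of over 70% in size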
# Sequence of Luciferin 4-monooxygenase (Photinus pyralis) (P08659 whole entry, looked up): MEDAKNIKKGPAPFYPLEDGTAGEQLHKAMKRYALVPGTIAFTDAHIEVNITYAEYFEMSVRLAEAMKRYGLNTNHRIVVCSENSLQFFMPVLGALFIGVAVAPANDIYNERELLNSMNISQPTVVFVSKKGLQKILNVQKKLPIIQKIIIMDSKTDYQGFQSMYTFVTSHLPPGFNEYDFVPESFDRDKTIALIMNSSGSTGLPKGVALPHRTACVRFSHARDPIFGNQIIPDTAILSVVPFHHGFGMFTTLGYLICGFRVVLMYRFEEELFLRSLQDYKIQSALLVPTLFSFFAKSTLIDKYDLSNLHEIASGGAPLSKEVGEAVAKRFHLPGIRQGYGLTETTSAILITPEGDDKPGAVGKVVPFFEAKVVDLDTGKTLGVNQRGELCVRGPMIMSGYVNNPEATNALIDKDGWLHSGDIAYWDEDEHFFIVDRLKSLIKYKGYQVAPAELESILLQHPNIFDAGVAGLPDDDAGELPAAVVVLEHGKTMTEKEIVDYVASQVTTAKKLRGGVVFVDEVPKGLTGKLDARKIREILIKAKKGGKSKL
# How it was run: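 Direct inhibition of firefly luciferase enzyme (10 nM final, 50 mM Tris Acetate) assessed by luminescence within 5 minutes. Percent activity scaled between DMSO and PTC124 positive control, with concentration-effect curves classified by fit quality and response.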
# [10] = S16 Schwann cell viability assay (CellTiter-Glo assay) (AID 624031);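 further: cellular ATP luminescence as a viability measure; nearly all actives have a fitted effect of over 70% in size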
# How it was run: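 CellTiter-Glo ATP luminescence counter-screen in untransfected S16 rat Schwann cells, 24h compound exposure at 37 degree Celsius after overnight seeding (500-750 cells/well); response scaled between cell-free wells and DMSO (0% activity), curves classed by r2 and magnitude.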
# [11] = S16 Schwann cell PMP22 intronic element beta-lactamase assay (AID 624044; calls by dose curve; further: nearly all actives have a fitted effect of over 15% in size); details: S16 rat Schwann cells, PMP22 element beta-lactamase FRET, 24 h; ratio activity, negative = inhibition: at 38.3 µM (top of the series)
# How it was run: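 Beta-lactamase reporter under a PMP22 intronic regulatory element in stable S16 rat Schwann cells; 24 h compound exposure. 460 nm blue signal normalized between DMSO (0%) and potassium clavulanate, with 535 nm FRET tracking viability; curves classed by r2 and response.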
# [12] = qHTS profiling for inhibitors of Plasmodium falciparum proliferation (AID 504749); further: nearly all actives have a fitted effect of over 60% in size; details: P. falciparum in erythrocytes, SYBR Green DNA, 72 h, at 28.7 µM (top of the series)
# How it was run: (§1)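 In a 72 h erythrocytic culture (37 C, humidified, 5% CO2) at 2.5% hematocrit and 0.3% starting parasitemia, compounds were tested; SYBR Green I in detergent lysis buffer stained parasite DNA overnight.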
# 3D7 = test: as above; details: P. falciparum in erythrocytes, SYBR Green DNA, 72 h; series mostly up to 28.7 µM
# How it was run: as §1
# 7G8 = test: as above; details: P. falciparum in erythrocytes, SYBR Green DNA, 72 h; series mostly up to 28.7 µM
# How it was run: as §1
# AA1029 = test: as above; details: P. falciparum in erythrocytes, SYBR Green DNA, 72 h; series mostly up to 28.7 µM
# How it was run: as §1
# AS120 = test: as above; details: P. falciparum in erythrocytes, SYBR Green DNA, 72 h; series mostly up to 28.7 µM
# How it was run: as §1
# ATS189 = test: as above; details: P. falciparum in erythrocytes, SYBR Green DNA, 72 h; series mostly up to 28.7 µM
# How it was run: as §1
# ATS95 = test: as above; details: P. falciparum in erythrocytes, SYBR Green DNA, 72 h; series mostly up to 28.7 µM
# How it was run: as §1
# C2A = test: as above; details: P. falciparum in erythrocytes, SYBR Green DNA, 72 h; series mostly up to 28.7 µM
# How it was run: as §1
# CP185 = test: as above; details: P. falciparum in erythrocytes, SYBR Green DNA, 72 h; series mostly up to 28.7 µM
# How it was run: as §1
# CP191 = test: as above; details: P. falciparum in erythrocytes, SYBR Green DNA, 72 h; series mostly up to 28.7 µM
# How it was run: as §1
# CP192 = test: as above; details: P. falciparum in erythrocytes, SYBR Green DNA, 72 h; series mostly up to 28.7 µM
# How it was run: as §1
# CP194 = test: as above; details: P. falciparum in erythrocytes, SYBR Green DNA, 72 h; series mostly up to 28.7 µM
# How it was run: as §1
# CP201 = test: as above; details: P. falciparum in erythrocytes, SYBR Green DNA, 72 h; series mostly up to 28.7 µM
# How it was run: as §1
# CP203 = test: as above; details: P. falciparum in erythrocytes, SYBR Green DNA, 72 h; series mostly up to 28.7 µM
# How it was run: as §1
# CP211 = test: as above; details: P. falciparum in erythrocytes, SYBR Green DNA, 72 h; series mostly up to 28.7 µM
# How it was run: as §1
# CP215 = test: as above; details: P. falciparum in erythrocytes, SYBR Green DNA, 72 h; series mostly up to 28.7 µM
# How it was run: as §1
# CP217 = test: as above; details: P. falciparum in erythrocytes, SYBR Green DNA, 72 h; series mostly up to 28.7 µM
# How it was run: as §1
# CP237 = test: as above; details: P. falciparum in erythrocytes, SYBR Green DNA, 72 h; series mostly up to 28.7 µM
# How it was run: as §1
# CP238 = test: as above; details: P. falciparum in erythrocytes, SYBR Green DNA, 72 h; series mostly up to 28.7 µM
# How it was run: as §1
# CP247 = test: as above; details: P. falciparum in erythrocytes, SYBR Green DNA, 72 h; series mostly up to 28.7 µM
# How it was run: as §1
# CP250 = test: as above; details: P. falciparum in erythrocytes, SYBR Green DNA, 72 h; series mostly up to 28.7 µM
# How it was run: as §1
# CP252 = test: as above; details: P. falciparum in erythrocytes, SYBR Green DNA, 72 h; series mostly up to 28.7 µM
# How it was run: as §1
# CP256 = test: as above; details: P. falciparum in erythrocytes, SYBR Green DNA, 72 h; series mostly up to 28.7 µM
# How it was run: as §1
# CP260 = test: as above; details: P. falciparum in erythrocytes, SYBR Green DNA, 72 h; series mostly up to 28.7 µM
# How it was run: as §1
smiles,measurement,setting,value
O=C(O)[C@H]1C[C@@H](CP(=O)(O)O)CCN1,Potency,[1],25.1 µM (active)
same,Potency,[2],> 46 µM
same,Potency,[3],inactive
same,Potency,[4],inactive
same,Potency,[5],7.94 µM (active)
same,Potency,[6],inactive
same,Potency,[7],inactive
same,outcome,[8],inactive
same,Potency,[9],inactive
same,Potency,[10],inactive
same,Potency,[11],inactive
same,"activity, negative = inhibition",[12]; parasite line A,-7.9%
same,"activity, negative = inhibition",[12]; parasite line B,-2.91%
same,Potency,3D7,inactive
same,Potency,7G8,inactive
same,Potency,AA1029,inactive
same,Potency,AS120,inactive
same,Potency,ATS189,inactive
same,Potency,ATS95,inactive
same,Potency,C2A,inactive
same,Potency,CP185,inactive
same,Potency,CP191,inactive
same,Potency,CP192,inactive
same,Potency,CP194,inactive
same,Potency,CP201,inactive
same,Potency,CP203,inactive
same,Potency,CP211,inactive
same,Potency,CP215,inactive
same,Potency,CP217,inactive
same,Potency,CP237,inactive
same,Potency,CP238,inactive
same,Potency,CP247,inactive
same,Potency,CP250,inactive
same,Potency,CP252,inactive
same,Potency,CP256,inactive
same,Potency,CP260,inactive
